# Assay results reported in PubChem BioAssay AID743279 (National Center for Advancing Translational Sciences (NCATS), 2014).
# In all, about 360,000 compounds went through this assay and about 17,000 (4.7%) were called active. Inconclusive results (about 5%) are left out. Only a selection was taken, and actives are over-represented in it overall. A number with no mark means an inactive call. No stated cut-off is given here; in the data, active means activity change below about -50%; inconclusive means mostly about -30% to -49%; inactive means weaker than that.
# Experiment: qHTS for Inhibitors of Inflammasome Signaling: IL-1-beta AlphaLISA Primary Screen
# Settings: THP-1 LPS/ATP IL-1B secretion, 16 h; at 57.5 µM, active compounds read low
# Summary of the method: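 Secreted IL-1B measured by AlphaLISA bead assay after 16 h compound exposure of THP-1 cells; compounds (final up to 57.5 uM) added 1 h before LPS (250 ng/mL) and ATP (1.25 mM) stimulation; lower signal means less secretion.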
# On the % scale 0 is the no-effect control and ±100 the full control effect.
row,SMILES,activity change
1,COc1cccc2cc(C(=O)NCc3ccc(C)cc3)c(=N)oc12,-59.4% (active)
2,Cc1ccc(NC(=O)c2cc(-c3ccccc3O)n[nH]2)cc1C,-6.84%
3,CC(C)c1ccc(C=NNc2ccc([N+](=O)[O-])cn2)cc1,20.1%
4,N=C1c2ccccc2-c2ccccc21,3.3%
5,CCc1nc(C)cn1S(=O)(=O)c1cc(OC)c(C)cc1C,30.3%
6,CCNC(=O)COC(=O)/C=C/c1c(C)nn(Cc2cccc(OC)c2)c1Cl,-4.38%
7,CCCCOCCCNC(=O)C[C@@H]1C[C@@]2(C(=O)OCC)CCCC=C2N(CCC2=CCCCC2)C1=O,-27.8%
8,N#C/C=C(/c1ccc(F)cc1)N1CCOCC1,11.5%
9,O=C(NCc1ccccc1)C1CNCC(C(=O)NCc2ccccc2)C1 (configuration not stated),-14.4%
10,COc1ccc(S(=O)(=O)N(C)CC(=O)N2CCCC2)cc1,-1.23%
11,O=C(Nc1nonc1-c1ccc(Cl)cc1)c1ccco1,26.6%
12,CCn1nc(C(=O)NNC(=O)C2CSC3(C)CCC(=O)N23)c2ccccc2c1=O (configuration not stated),4.8%
13,Cc1cc(C)cc(OCC(=O)NCc2cc(C)nc3ccccc23)c1,14.8%
14,CCc1cccc(CC)c1N1C(=O)CC(Sc2ccccc2N)C1=O (configuration not stated),17.8%
15,COc1ccccc1Cc1c(-c2ccc(Cl)cc2)nc2c3ccccc3ccn12,4.19%
16,Cc1cccc(OP(=O)(Nc2c(C)n(C)n(-c3ccccc3)c2=O)Oc2cccc(C)c2)c1,-27.9%
17,CCNC(=O)C1(C)CCCN(C(=O)c2c(C)noc2C)C1 (configuration not stated),25%
18,CC(=O)Nc1ccc(C(=O)/C=C/c2ccc[nH]2)cc1,-9.5%
19,CCCCCCC(=O)Nc1nc(C)c(-c2csc(Nc3cccc(OC)c3)n2)s1,-17.4%

row,SMILES,activity change
1,CC(C)(C)c1ccc(S(=O)(=O)NC(=O)C2(C)CCN2C(=O)CC2CC2)cc1 (configuration not stated),-3.72%
2,Cc1ccc(C(=O)Nc2ccc(NC(=O)c3cccs3)cc2)c(C)c1,-12.6%
3,COc1ccc(CS(=O)/C(Cl)=C(/Cl)C(=O)Nc2ccc(OC)nc2)cc1 (configuration not stated),-105% (active)
4,Cc1ccc(-n2cc(CN(C)Cc3nccn3C)c(-c3cccc(C)c3)n2)cc1,-85.3% (active)
5,CCC(C)CN1C(=O)CSCC1(C)C(=O)NCc1ccccc1 (configuration not stated),-5.63%
6,OCc1ccc(OCCCOc2cccc3cccnc23)cc1,-1.1%
7,CCOC(=O)N(Cc1ccccc1)C1CC1,8.58%
8,CCOC(=O)c1c(C)[nH]c2c1-c1ccccc1C(=O)C2=O,-53.9% (active)
9,O=C(NCc1ccccc1)c1cccc(NC(=O)C2CCCCC2)c1,-13.6%
10,Cc1coc2c(O)cc3c(c12)OC1(N2CCCCC2)C(=O)NCCCC31 (configuration not stated),-99.3% (active)
11,CC1(Oc2ccc(Cl)cc2)CCN(Cc2csc3ccccc23)C1 (configuration not stated),17.7%
12,CC(C)n1c(-c2cccs2)nc2ccccc21,-1.34%
13,O=C(NCc1cccc(C(F)(F)F)c1)c1cccc(S(=O)(=O)N2CCN(Cc3ccccc3)CC2)c1,0%
14,COC(=O)CSc1nnc(NC(=O)CCc2ccccc2)s1,12.3%
15,C[C@H]1CN([C@@H](C)CO)C(=O)c2cc(Br)cnc2O[C@H]1CN(C)S(=O)(=O)c1cccs1,-17.5%
16,CSc1ncnc2c1ncn2CCCNCC1CCCCC1,16.5%
17,CC(C)C1N=C2c3ccccc3N=C(SCC(=O)c3ccc(O)c(O)c3)N2C1=O (configuration not stated),41.9%
18,Oc1ccccc1N1CCN(c2ncnc3sc(-c4ccccc4)cc23)CC1,-28.1%
19,O=C(CC(CC(=O)c1ccccc1)c1ccco1)c1ccccc1,13.9%

row,SMILES,activity change
1,CCC(Sc1nncn1C)C(=O)Nc1nnc(-c2ccc(Cl)cc2)s1 (configuration not stated),-11%
2,C/C=C/C(=O)OCc1csc(CC(=O)Nc2ccccc2C)n1,13.6%
3,CCN(CCCNC(=O)CSc1cc(=O)n(C)c2cc(Cl)ccc12)Cc1ccccc1,-66.3% (active)
4,Cn1c(=N)n(CC(O)c2ccccc2)c2ccccc21 (configuration not stated),35.9%
5,CC1(C(=O)NS(=O)(=O)c2ccccc2)CCN1C(=O)C/C=C/c1ccccc1 (configuration not stated),-5.77%
6,O=C(CSc1nc(Nc2ccccc2)nc(N2CCOCC2)n1)Nc1cc(Cl)ccc1O,-58.1% (active)
7,COc1cc(C(=O)OCCCN2CCOCC2)cc(OC)c1OC,-2.32%
8,O=c1ccnc(Nc2ccc(Cl)cc2)[nH]1,0%
9,O=C(O)Cc1ccc(NC(=O)Nc2cccc3ccccc23)cc1,11.3%
10,CCCc1ccc(-c2csc(NC(=O)Cc3cccs3)n2)cc1,8.64%
11,O=c1c2c(nc3cc(-c4cccc(Cl)c4)[nH]n13)CCCC2,-102% (active)
12,CCOc1ccc2[nH]c(=O)c(CN(Cc3nnnn3Cc3ccccc3)CC3CCCO3)cc2c1 (configuration not stated),-63.9% (active)
13,CCC(C)c1ccccc1N1CC(C(=O)N2CCN(S(=O)(=O)c3ccc(F)cc3)CC2)CC1=O (configuration not stated),-6.2%
14,COc1ccc(C(CCN(Cc2ccc(OC)c(OC)c2)C(=O)CCl)c2ccccc2)cc1 (configuration not stated),-101% (active)
15,N#C/C(=C\c1ccccc1C(F)(F)F)C(=O)Nc1ccccc1F,-50.4% (active)
16,C=CCCC(=O)N1C[C@H]2CON(C)[C@H]2C[C@H]1c1cccc(Nc2ccccc2)c1,-2.63%
17,COc1ccc(C(=O)N2CCCN(C)CC2)c(OC)c1,33.4%
18,Cc1ccc(OCC(=O)Nc2ccc(NC(=O)c3cccs3)cc2)c(C)c1,-1.3%
19,CN1CCC(N(C)C(=O)c2ccc(Cl)c(S(=O)(=O)Nc3ccc(Cl)cc3)c2)CC1,-20%
